Only some compounds are listed: those with a hit (about 4.5% of all), similar ones and a draw of the others.
DAX1 inh-1 = NR0B1 (DAX1) inhibition | HEK293 Gal4-DAX1 luciferase reporter, luminescence | inhibition, % at 6.75 µM | 340,000 compounds, 0.99% hits;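 active means inhibition above the mean over all tested compounds plus 3 SD, cut at about 4.2% in these data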;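 further: 0% = DAX1-transfected cells with DMSO and 100% = empty-vector control cells with DMSO; inhibition shows as a rise in luminescence from relieved DAX1 repression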
Target sequence (P51843 207-470 limits assumed): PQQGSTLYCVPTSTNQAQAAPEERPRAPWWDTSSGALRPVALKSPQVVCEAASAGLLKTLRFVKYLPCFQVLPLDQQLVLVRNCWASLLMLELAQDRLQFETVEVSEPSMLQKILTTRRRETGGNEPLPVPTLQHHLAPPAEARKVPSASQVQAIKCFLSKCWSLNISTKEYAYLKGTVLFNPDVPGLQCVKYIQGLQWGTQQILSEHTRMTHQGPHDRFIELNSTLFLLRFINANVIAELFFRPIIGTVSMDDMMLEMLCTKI
hgDAF12 agonist = agonists of H. glycines DAF-12 nuclear receptor | HEK293 GAL4-hgDAF12 UAS-luciferase reporter, agonist luminescence; normalized to butyrate control | activation, % at 6.8 µM | 370,000 compounds, 1.8% hits;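 active means activation above a cutoff set at the mean of all screened compounds plus 3 SD, cut at about 10% in these data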;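 further: 0% = DMSO wells and 100% = sodium butyrate wells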
ssDAF12 agonist = activates DAF-12 receptor from parasite S. stercoralis. HEK293 ssDAF-12/GRIP1 lit1-tk-luc reporter, luminescence; % of 3 µM dafachronic acid response. activation, % at 6.8 µM. 370,000 compounds, 1% hits;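 active means activation above the mean over all tested compounds plus 3 SD, cut at about 0.9% in these data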;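 further: 0% = DMSO-only wells and 100% = 3 µM delta7-dafachronic acid wells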
DAX1 inh-2 = inhibitors of DAX1 repression of SF-1 activated StAR promoter | HEK293T StAR-luciferase reporter, SF-1/DAX-1 repression relief | 370,000 compounds, 1.1% hits | AID 652010 | inhibition, % at 6.8 µM;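 active means inhibition above the mean over all tested compounds plus 3 SD, cut at about 3.6% in these data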;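 further: 0% = DAX-1 cells with DMSO and 100% = cells lacking DAX-1 with DMSO; higher inhibition means more luminescence from relief of DAX-1 repression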
GAA850 FXN act = frataxin GAA850 promoter activation; activation, % at 6 µM; HEK293 lucGAA850 FXN promoter luciferase reporter, 24 h; percent of 10 µM SAHA response; AID 540364; 360,000 compounds, 0.56% hits;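 active means activation above the average of all compounds screened plus 3 SD, cutoff fixed separately per campaign, cut at about 7.5% in these data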;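 further: 0% = DMSO wells and 100% = 10 µM SAHA wells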
hcDAF-12 act = activators of H. contortus DAF-12 nuclear receptor; activation, % at 6.8 µM; 370,000 compounds, 1.4% hits; HEK293 hcDAF-12 lit1-tk-luc reporter, luminescence; 0% DMSO, 100% Δ7-dafachronic acid;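 active means activation above the mean of all tested compounds plus 3 SD, cut at about 5.5% in these data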;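 further: 100% = response to 3 µM Δ7-dafachronic acid high control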
The depositor's hits bear a star; · = not tested or not shown.

SMILES	DAX1 inh-1	hgDAF12 agonist	ssDAF12 agonist	DAX1 inh-2	GAA850 FXN act	hcDAF-12 act
Cc1csc(SCC(=O)Nc2oc(C)c3c(C)n[nH]c(=O)c23)n1	-0.2	4.7	-0.7	0.0	0.2	2.0
Cc1cc(C)c2c(CN3CCC(C)CC3)cc(=O)oc2c1C	4.8*	-0.6	-1.2	0.0	-0.1	0.0
CCOc1cc(/C=C2/SC(=S)N(Cc3ccccc3)C2=O)ccc1O	-0.9	8.7	0.3	0.0	0.1	6.4*
C=C1CCC2C(C)(C)CCC[C@]2(C)[C@H]1CC1=C(O)C(=O)C(CO)=CC1=O (stereo partly specified)	·	-13.7	-1.4	-7.0	·	-6.3
Cc1cccc(C(=O)Nc2ccc3c(c2)ncn3C)c1	0.3	11.2*	-0.3	3.4	6.0	3.0
CSc1nc(C(C)C)ccc1CNC(=O)CC(C)c1ccccc1 (stereo unspecified)	-0.6	-4.5	-1.0	0.0	0.1	-0.6
Cn1cnc(NCc2ccccc2)c1[N+](=O)[O-]	·	0.1	3.4*	-0.5	0.9	0.9
O=C(Cc1ccccc1Cl)Nc1nc2ccccc2[nH]1	-0.2	1.9	-0.2	0.2	2.6	6.0*
O=Nc1ccc(NO)c2ccccc12	-1.3	-1.4	1.2*	-3.2	4.0	3.4
O=S(=O)(c1ccccc1)c1cnc(-c2cccnc2)nc1-c1ccc(Cl)c(Cl)c1	0.6	1.5	1.6*	-0.3	1.8	-0.5
c1ccc2c(c1)NCC1CCCN21 (stereo unspecified)	-0.1	-3.6	0.0	-0.5	-2.5	2.8
O=C1CCN(CC2CCCCC2)C=C1C(=O)c1ccccc1	-1.1	-2.3	-1.3	0.3	-1.6	-3.5
Cc1c(-c2ccccc2)[nH]n2c(=O)c3c(nc12)CCCC3	2.1	10.5*	-0.5	2.5	7.2	2.4
N#CC1=C(N)OC2=C(C(=O)CCC2)C1c1cc2c(cc1Br)OCO2 (stereo unspecified)	1.3	-1.6	-0.9	0.0	1.2	-1.0
O=C(O)c1cc(-c2ccc(N3CCOCC3)cc2)nn1-c1ccccc1Cl	0.8	-1.5	-0.5	-0.1	-1.1	1.1
O=C(CN1CCN(S(=O)(=O)c2ccc(Cl)cc2)CC1)NC1CCCC1	-0.9	0.3	-1.0	3.8*	1.7	-0.4
CCn1c(SCc2ccccc2)nc2c1c(=O)[nH]c(=O)n2C	-0.2	0.2	-0.3	-0.2	3.2	1.2
CCOC(=O)N1CCN(C(=O)C[C@@H]2C[C@@]3(C(=O)OCC)CCCC=C3N(Cc3ccc(Cl)cc3Cl)C2=O)CC1	·	-1.1	-1.1	0.0	·	-0.8
CCN(CC)CCn1c(C)nc2ccccc21	4.3*	4.6	-1.1	-0.2	1.4	0.4
COC(=O)/C=c1/sc2nc3ccccc3n2c1=O	0.6	-0.2	-0.3	0.5	0.3	0.8
O=C(NC(=S)NCc1ccccc1)c1ccc(Br)o1	1.4	0.8	-1.2	0.1	1.4	0.9
CCOc1ccc(NC(=O)COC(=O)CC2CC3CCC2C3)cc1 (stereo unspecified)	0.3	-1.3	-1.1	0.0	-0.8	-0.8
c1ccc(-c2ncc(-c3ccn[nH]3)s2)cc1	-0.1	22.3*	2.0*	5.4*	2.4	5.4
CCN(CC(=O)NC1CCCC1)S(=O)(=O)c1ccc(Br)cc1	-0.1	0.0	-1.0	0.3	-0.4	-0.4
Cc1ccc(NS(=O)(=O)c2cc3c(cc2Cl)NC(=O)CO3)cc1C	·	-3.1	-1.4	·	·	-0.7
SMILES	DAX1 inh-1	hgDAF12 agonist	ssDAF12 agonist	DAX1 inh-2	GAA850 FXN act	hcDAF-12 act
Cc1onc(-c2ccccc2)c1C(=O)Nc1ccc(NC(=O)c2c(-c3ccccc3)noc2C)cc1	5.1*	1.3	-1.1	0.1	0.0	1.6
COc1ccc(C(=O)NC(C(=O)NCc2ccccc2OC)C(C)C)cc1 (stereo unspecified)	0.7	-2.4	-1.2	-1.0	1.4	-0.8
O=C(NC1CCCCCC1)c1ccc(Cl)c(S(=O)(=O)N2CCOCC2)c1	-0.8	1.3	-1.0	-0.1	0.0	-1.5
O=C(O)c1[nH]c2ccccc2c1NS(=O)(=O)Cc1ccccc1	2.5	0.9	0.2	-0.9	1.2	6.0*
O=S(=O)(NCC(c1ccco1)N1CCc2ccccc2C1)c1ccc(Br)cc1 (stereo unspecified)	0.0	1.5	-0.9	3.7*	1.2	-0.7
Cc1cc(NC(=O)c2noc3c2CCc2ccccc2-3)no1	-0.1	-1.2	-1.0	1.2	-0.7	0.2
O=C(COC(=O)Cn1cnc2ccccc21)Nc1ccc(Br)cc1	0.1	-4.2	-1.1	0.4	0.3	-0.6
Cc1ccnc2nc(C(=O)OCCOc3ccc(Cl)cc3)nn12	0.0	4.2	-1.1	-0.1	0.1	-0.5
c1ccc(-c2ccc(CNc3nc(-c4ccccn4)nnc3-c3ccccc3)cc2)cc1	·	-11.5	-2.0	·	·	-5.1
N#C/C(=C/c1ccc(N2CCCCC2)o1)C(=O)Nc1ccc(Cl)cc1	-0.1	11.2*	-1.6	1.2	4.9	-0.9
COc1ccc(NC(=O)c2cccc3ccccc23)cc1	0.2	11.3*	-1.2	-0.5	-0.7	0.8
Cc1c(C(=O)NCC2CCCO2)oc2ccc(Br)cc12 (stereo unspecified)	1.9	4.6	-0.1	3.8*	5.3	1.3
CC1=C(C(=O)NC(C)CCc2ccccc2)C2(CCC(C)CC2)OC1=O (stereo unspecified)	5.1*	-1.2	-1.0	-0.1	-1.0	0.7
CCN(CC)C(=O)Oc1ccc2cc(Br)ccc2c1	-0.4	5.3	-1.5	0.9	2.0	6.3*
O=C(NCC(O)c1ccccc1)c1cccs1 (stereo unspecified)	3.3	12.0*	-0.3	1.0	2.6	2.4
CCCCOc1cccc(C2C(C(=O)c3cccs3)=C(O)C(=O)N2Cc2cccnc2)c1 (stereo unspecified)	1.9	-2.6	-0.6	0.2	0.9	-0.9
CCN(CC)c1ccc(/C=C(\C#N)c2ccccn2)cc1	-1.7	·	·	·	-5.1	·
c1ccc2c(Nc3nnc(-c4ccncc4)s3)cccc2c1	0.7	10.5*	-0.3	0.9	3.2	2.2
Cc1ccc2c(c1)CCCN2C(=O)Nc1ccc2c(c1)OCO2	-0.3	11.6*	1.6*	1.7	1.6	3.6
CCCN(CC(=O)Nc1ccccc1C)C(=O)c1ccc(Cl)c(S(=O)(=O)N2CCCC2)c1	5.3*	-1.6	-1.3	2.4	-0.6	0.0
COc1ccccc1C(=O)NNC(=O)C(=O)Nc1ccc(C)cc1	0.1	2.8	0.6	0.4	1.7	3.8
CSc1nsc(SCC(=O)Nc2ccccc2C(=O)O)n1	0.0	0.1	1.1*	-0.3	1.3	3.4
Nn1c(-c2ccccc2)nc2cc(Cl)ccc2c1=O	1.4	5.4	1.9*	0.9	-0.6	5.7*

Screens as filed in PubChem BioAssay.
